# What was measured:
# Test in all cases: PBM binding z-score (relative to random genomic background probes); higher = stronger binding; sequences stand for … in GC…GCGATTGACAGCGTAGAATGAAGG
# [1] = test system: FXR:RXRa (NR concentration 270 nM, RXRa partner concentration 90 nM)
# How it was run: (§1)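 Antibodies against each partner of ligand-free nuclear receptor dimers (one per run) detected binding on custom Agilent 4×180K protein-binding microarrays after 1 h incubation. The double-stranded probes had 34-nt variable regions carrying direct-repeat seeds, single-nucleotide variants, half-site ablations and random human genomic background sequences. Binding z-scores, from regression-normalized fluorescence, use the random background probes as reference.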
# [2] = test system: LXRa:RXRa (NR concentration 270 nM, RXRa partner concentration 90 nM)
# How it was run: as §1
# [3] = test system: LXRa homodimer (NR concentration 270 nM)
# How it was run: as §1
# [4] = test system: LXRb:RXRa (NR concentration 270 nM, RXRa partner concentration 90 nM)
# How it was run: as §1
# [5] = test system: LXRb homodimer (NR concentration 270 nM)
# How it was run: as §1
# [6] = test system: PPARa:RXRa (NR concentration 270 nM, RXRa partner concentration 90 nM)
# How it was run: as §1
# [7] = test system: PPARg:RXRa (NR concentration 180 nM, RXRa partner concentration 90 nM)
# How it was run: as §1
# [8] = test system: PPARg:RXRa 270nM:90nM, anti-RXR (NR concentration 270 nM, RXRa partner concentration 90 nM)
# How it was run: as §1
# [9] = test system: PPARg:RXRa 30nM:10nM, anti-RXR (NR concentration 30 nM, RXRa partner concentration 10 nM)
# How it was run: as §1
# [10] = test system: PPARg:RXRa 90nM:30nM, anti-RXR (NR concentration 90 nM, RXRa partner concentration 30 nM)
# How it was run: as §1
# [11] = test system: PPARg:RXRa DBDmut IVT, anti-RXR (DBD mutation: RXRa K156A/R161A, NR concentration 270 nM, RXRa partner concentration 90 nM)
# How it was run: as §1
# [12] = test system: PPARg:RXRa IVT, anti-PPARg (NR concentration 270 nM, RXRa partner concentration 90 nM)
# How it was run: as §1
# [13] = test system: PPARg DBDmut:RXRa IVT, anti-PPARg (DBD mutation: PPARg1 K132A/R137A, NR concentration 270 nM, RXRa partner concentration 90 nM)
# How it was run: as §1
# [14] = test system: PPARg DBDmut IVT, anti-PPARg (DBD mutation: PPARg1 K132A/R137A, NR concentration 270 nM)
# How it was run: as §1
# [15] = test system: PPARg homodimer (NR concentration 180 nM)
# How it was run: as §1
# [16] = test system: PXR:RXRa (NR concentration 270 nM, RXRa partner concentration 90 nM)
# How it was run: as §1
# [17] = test system: PXR homodimer (NR concentration 270 nM)
# How it was run: as §1
# [18] = test system: RARa:RXR (NR concentration 270 nM, RXRa partner concentration 90 nM)
# How it was run: as §1
# [19] = test system: RARa homodimer (NR concentration 270 nM)
# How it was run: as §1
# [20] = test system: RARb:RXRa (NR concentration 270 nM, RXRa partner concentration 90 nM)
# How it was run: as §1
Sequence,PBM binding z-score [1],PBM binding z-score [2],PBM binding z-score [3],PBM binding z-score [4],PBM binding z-score [5],PBM binding z-score [6],PBM binding z-score [7],PBM binding z-score [8],PBM binding z-score [9],PBM binding z-score [10],PBM binding z-score [11],PBM binding z-score [12],PBM binding z-score [13],PBM binding z-score [14],PBM binding z-score [15],PBM binding z-score [16],PBM binding z-score [17],PBM binding z-score [18],PBM binding z-score [19],PBM binding z-score [20]
TAGCCTAGTTCATTGGGCCAGTATAGTACGCATC,-0.0548,0.147,-0.141,0.139,-0.687,0.81,0.461,0.538,-0.446,0.253,1.48,1.68,-0.38,-0.291,-0.325,0.756,0.651,-0.0581,-0.777,1.17
TCATCTAGGTAAAGGTGAAAGTCGAACGATATGA,1.37,1.5,0.00636,1.3,0.134,3.3,3.93,4.83,4.58,4.92,4.03,4.69,1.07,0.677,1.57,0.89,0.0192,1.61,0.277,2.05
TAGCCTAGGTCAGATCGGGCCAGTATGCGCTATA,2.71,1.19,-0.503,0.727,-0.424,1.73,0.328,0.593,-0.423,0.0994,0.347,1.3,-0.699,-0.549,-0.654,0.891,-0.704,0.898,-0.754,3.16
CAAACTAGGTCACCGGAAGGTCAAAGACCGCATG,5.97,5.91,4.14,4.91,1.03,6.19,9.78,7.64,5.86,7.65,8.27,8.78,2.33,1.54,7.7,5.6,1.46,7.13,2.64,5.2
TCTAGTTGGTAACGGAGGTCACACACGACGGGTA,2.77,3.39,3.31,3.27,0.826,3.7,2.37,3.33,3.38,3.55,1.63,2.76,0.969,0.885,2.11,3.99,1.46,4.04,1.83,3.27
GCTATTAGTTGAAAGGGCAGCCGAATGATTCTCG,0.117,0.132,-0.239,0.0989,-0.467,1.69,1.92,3.53,1.46,3.05,0.343,0.268,-0.735,-0.14,0.871,0.09,0.28,0.515,0.871,1.78
CACACAGGGTCAGCTAGGCCAGAGTAGGGACGGC,4.77,2.64,-0.0558,2.18,0.152,4.32,3.21,2.62,0.502,1.62,0.553,2.09,0.463,0.562,2.14,2.06,0.13,3.32,0.53,4.09
TCTAGCAGGCCAGAGGGCCACTCAAGAGGTACGG,-0.266,-0.338,-0.799,-0.58,-1.64,0.104,0.795,1.97,1.77,1.71,0.914,-0.0389,-0.285,-0.851,-0.331,-0.535,-0.284,-0.732,-0.342,0.248
TCATATAGGTAATACAGGTGAAATTCGGCATCTA,1.05,1.37,0.75,1.17,0.147,1.96,1.65,2.53,3.85,3.09,3.87,2.95,1.39,1.39,1.02,0.776,0.431,1.2,1.76,0.602
CCGTACGGGTCACTCCAGGTTATAGCATCGGAGT,5.48,7.91,1.62,5.38,-0.751,4.45,2.97,3.49,1.05,1.9,1.15,2.49,-0.309,-1.04,1.42,5.22,0.156,3.89,-0.104,3.64
TAGCGTAGGTCATTGGGCCAGTATAGTACGCATC,4.93,3.92,0.617,2.84,0.375,4.15,3.75,3.91,1.25,2.52,1.8,3.26,0.193,-0.343,1.85,2.07,-0.335,2.36,-0.0783,3.74
AGAATGAGGTTAAGATCAGGCAAACAGAATACAT,2.11,5.61,-0.312,2.82,-0.408,3.45,2.21,2.38,0.95,1.63,2.85,2.81,0.992,0.64,0.518,1.33,-0.00329,2.09,0.263,1.92
CCGACTGGGGCAAGGTGACCATAACGCACAGCCA,-0.279,-0.424,-0.369,-0.293,-1.35,0.808,1.99,1.81,-0.0516,0.949,2.69,3.79,-0.323,-0.812,0.0642,-0.346,-0.578,-0.0197,-0.0269,1.14
CTACCAAGGTGAACAAGGTCGTTTATTACTATTC,1.5,1.78,0.765,2.61,-0.00441,2.46,1.06,1.2,0.0871,0.818,2.67,2.5,0.494,0.322,1.29,3.07,2.38,2.12,0.698,2.26
CAAACTAGGTCAAGCTCAAAGTCGGTTTGTGCCA,4.15,2.87,0.38,1.86,0.134,4.98,7.79,7.36,4.77,7.27,8.39,8.97,4.04,1.47,1.52,1.38,-0.401,2.52,0.322,4.33

# — the supplement of paper PMC6555819
